Our source for the inhibition values is ChEMBL document CHEMBL1961873, “Compounds: GSK PKIS; Assays: Nanosyn kinase panel” (2012).

Assay [1] deals with Tyrosine-protein kinase ABL1 (Homo sapiens), P00519 [T315I]. The settings on record: at 1 µM.
Assay [2] has as its system Tyrosine-protein kinase ABL1 (Homo sapiens), P00519 [Y253F]. To be noted: at 0.1 µM.
Assay [3] has the same test system. To be noted: at 1 µM.
In assay [4] the target is Tyrosine-protein kinase ABL1 (Homo sapiens) (UniProt P00519). The settings on record: at 0.1 µM.
The target is the same in assay [5]. The settings on record: at 1 µM.
For assay [6], the target named is ALK tyrosine kinase receptor (Homo sapiens) (UniProt Q9UM73). The settings on record: at 0.1 µM.
Assay [7] has the same target. The settings on record: at 1 µM.
The target of assay [8] is Tyrosine-protein kinase ABL2 (Homo sapiens) (UniProt P42684). To be noted: at 0.1 µM.
Assay [9] shares this target. To be noted: at 1 µM.
Assay [10] concerns the target Tyrosine-protein kinase receptor UFO (Homo sapiens) (UniProt P30530). The settings on record: at 0.1 µM.
Assay [11] shares this target. The settings on record: at 1 µM.
The target of assay [12] is Tyrosine-protein kinase Blk (Homo sapiens) (UniProt P51451). To be noted: at 0.1 µM.
Assay [13] has the same target. To be noted: at 1 µM.
Assay [14] deals with T1, Cytoplasmic tyrosine-protein kinase BMX (Homo sapiens) (UniProt P51813).
T1 sequence (whole entry): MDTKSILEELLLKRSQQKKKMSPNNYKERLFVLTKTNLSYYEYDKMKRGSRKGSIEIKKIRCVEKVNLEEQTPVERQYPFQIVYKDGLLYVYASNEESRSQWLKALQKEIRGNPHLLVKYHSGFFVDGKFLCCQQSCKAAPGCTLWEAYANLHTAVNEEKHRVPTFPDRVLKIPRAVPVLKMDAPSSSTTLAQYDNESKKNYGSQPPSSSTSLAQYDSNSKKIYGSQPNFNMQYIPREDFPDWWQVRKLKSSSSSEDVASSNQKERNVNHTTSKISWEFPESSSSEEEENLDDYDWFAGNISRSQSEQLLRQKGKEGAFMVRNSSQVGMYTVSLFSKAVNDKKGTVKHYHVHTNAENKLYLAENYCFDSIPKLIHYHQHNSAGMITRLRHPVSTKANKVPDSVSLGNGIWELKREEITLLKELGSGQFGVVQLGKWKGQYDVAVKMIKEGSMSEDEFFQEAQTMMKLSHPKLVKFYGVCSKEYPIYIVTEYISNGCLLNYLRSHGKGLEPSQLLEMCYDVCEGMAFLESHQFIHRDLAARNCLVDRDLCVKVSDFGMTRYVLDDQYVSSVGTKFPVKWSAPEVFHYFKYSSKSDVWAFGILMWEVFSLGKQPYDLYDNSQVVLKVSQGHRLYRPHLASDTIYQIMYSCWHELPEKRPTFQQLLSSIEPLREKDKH
The settings on record: at 0.1 µM.

Assay [15] deals with T1, Cytoplasmic tyrosine-protein kinase BMX (Homo sapiens). To be noted: at 1 µM.
The target in assay [16] is Protein-tyrosine kinase 6 (Homo sapiens) (UniProt Q13882). To be noted: at 0.1 µM.
The target is the same in assay [17]. To be noted: at 1 µM.
Assay [18] has as its target Tyrosine-protein kinase BTK (Homo sapiens) (UniProt Q06187). To be noted: at 0.1 µM.
Assay [19] has the same target. The settings on record: at 1 µM.
Assay [20] concerns the target Tyrosine-protein kinase CSK (Homo sapiens) (UniProt P41240). To be noted: at 0.1 µM.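 Note: value given is the averaged percent inhibition of CSK kinase activity, from the GSK PKIS kinase inhibitor set screening panel.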

Sequence of Tyrosine-protein kinase ABL2 (Homo sapiens) (P42684 whole entry): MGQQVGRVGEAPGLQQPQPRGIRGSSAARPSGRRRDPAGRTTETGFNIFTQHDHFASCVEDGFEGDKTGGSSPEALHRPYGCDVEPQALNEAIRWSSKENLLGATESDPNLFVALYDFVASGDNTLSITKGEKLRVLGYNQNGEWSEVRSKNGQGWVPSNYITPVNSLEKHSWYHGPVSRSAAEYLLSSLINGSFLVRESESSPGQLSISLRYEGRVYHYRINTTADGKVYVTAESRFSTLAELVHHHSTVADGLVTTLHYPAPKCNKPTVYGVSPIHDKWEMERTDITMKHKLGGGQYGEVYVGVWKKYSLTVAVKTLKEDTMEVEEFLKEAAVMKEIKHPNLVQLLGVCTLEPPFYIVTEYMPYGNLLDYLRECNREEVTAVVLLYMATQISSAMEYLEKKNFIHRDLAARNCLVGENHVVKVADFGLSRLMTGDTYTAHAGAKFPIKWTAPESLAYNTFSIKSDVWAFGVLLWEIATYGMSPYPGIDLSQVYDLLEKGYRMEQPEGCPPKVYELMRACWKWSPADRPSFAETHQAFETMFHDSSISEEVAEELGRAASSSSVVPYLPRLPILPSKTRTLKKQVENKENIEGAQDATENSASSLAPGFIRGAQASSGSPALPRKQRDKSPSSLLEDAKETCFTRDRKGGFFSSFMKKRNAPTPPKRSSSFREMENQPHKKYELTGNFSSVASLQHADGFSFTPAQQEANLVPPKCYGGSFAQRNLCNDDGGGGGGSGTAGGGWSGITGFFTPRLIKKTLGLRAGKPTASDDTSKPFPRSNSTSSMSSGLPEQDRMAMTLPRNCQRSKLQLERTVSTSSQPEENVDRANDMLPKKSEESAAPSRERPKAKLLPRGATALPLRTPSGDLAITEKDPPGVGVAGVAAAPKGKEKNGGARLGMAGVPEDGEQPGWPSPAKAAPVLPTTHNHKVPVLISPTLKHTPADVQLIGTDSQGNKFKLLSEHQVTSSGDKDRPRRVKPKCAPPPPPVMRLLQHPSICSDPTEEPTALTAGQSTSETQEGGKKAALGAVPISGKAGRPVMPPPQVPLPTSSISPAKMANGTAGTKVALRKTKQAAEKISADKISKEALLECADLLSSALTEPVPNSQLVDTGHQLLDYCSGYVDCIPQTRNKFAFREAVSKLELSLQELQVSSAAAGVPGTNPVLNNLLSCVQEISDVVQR
Sequence of Tyrosine-protein kinase receptor UFO (Homo sapiens) (P30530 whole entry): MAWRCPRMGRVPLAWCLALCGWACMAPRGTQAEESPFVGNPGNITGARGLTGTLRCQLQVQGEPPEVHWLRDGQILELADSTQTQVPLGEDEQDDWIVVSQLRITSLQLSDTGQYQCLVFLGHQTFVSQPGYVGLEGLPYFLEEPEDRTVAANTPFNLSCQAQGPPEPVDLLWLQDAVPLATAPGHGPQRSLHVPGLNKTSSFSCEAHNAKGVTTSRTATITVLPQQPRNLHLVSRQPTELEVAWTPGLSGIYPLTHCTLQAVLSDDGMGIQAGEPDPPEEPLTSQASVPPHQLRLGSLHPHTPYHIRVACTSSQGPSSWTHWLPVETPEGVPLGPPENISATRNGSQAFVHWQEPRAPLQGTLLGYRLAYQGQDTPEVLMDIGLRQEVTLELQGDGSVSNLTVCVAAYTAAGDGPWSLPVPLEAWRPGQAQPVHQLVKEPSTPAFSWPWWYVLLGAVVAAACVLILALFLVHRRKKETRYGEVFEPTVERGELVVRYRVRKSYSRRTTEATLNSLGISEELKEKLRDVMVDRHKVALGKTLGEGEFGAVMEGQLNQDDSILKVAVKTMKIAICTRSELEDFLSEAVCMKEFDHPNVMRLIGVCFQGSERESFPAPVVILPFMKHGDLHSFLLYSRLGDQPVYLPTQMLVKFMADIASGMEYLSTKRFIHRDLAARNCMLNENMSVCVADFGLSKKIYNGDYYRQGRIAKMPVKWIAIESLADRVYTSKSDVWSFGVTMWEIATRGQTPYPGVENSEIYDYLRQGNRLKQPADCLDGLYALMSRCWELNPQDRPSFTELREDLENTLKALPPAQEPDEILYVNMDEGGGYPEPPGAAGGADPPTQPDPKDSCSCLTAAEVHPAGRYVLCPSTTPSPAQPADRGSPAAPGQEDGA
Sequence of Tyrosine-protein kinase CSK (Homo sapiens) (P41240 2-450 limits assumed): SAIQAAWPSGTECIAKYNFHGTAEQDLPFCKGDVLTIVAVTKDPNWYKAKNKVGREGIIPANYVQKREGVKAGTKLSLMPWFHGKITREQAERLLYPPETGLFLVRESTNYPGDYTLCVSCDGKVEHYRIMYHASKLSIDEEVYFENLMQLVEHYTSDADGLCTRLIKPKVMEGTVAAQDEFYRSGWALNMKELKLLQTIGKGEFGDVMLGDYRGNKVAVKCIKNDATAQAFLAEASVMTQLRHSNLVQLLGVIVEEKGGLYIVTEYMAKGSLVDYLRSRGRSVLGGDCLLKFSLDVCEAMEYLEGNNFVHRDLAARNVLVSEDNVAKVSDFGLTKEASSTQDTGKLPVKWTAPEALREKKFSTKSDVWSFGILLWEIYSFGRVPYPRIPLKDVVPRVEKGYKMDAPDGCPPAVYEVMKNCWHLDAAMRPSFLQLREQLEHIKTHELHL
Sequence of Tyrosine-protein kinase Blk (Homo sapiens) (P51451 2-505 limits assumed): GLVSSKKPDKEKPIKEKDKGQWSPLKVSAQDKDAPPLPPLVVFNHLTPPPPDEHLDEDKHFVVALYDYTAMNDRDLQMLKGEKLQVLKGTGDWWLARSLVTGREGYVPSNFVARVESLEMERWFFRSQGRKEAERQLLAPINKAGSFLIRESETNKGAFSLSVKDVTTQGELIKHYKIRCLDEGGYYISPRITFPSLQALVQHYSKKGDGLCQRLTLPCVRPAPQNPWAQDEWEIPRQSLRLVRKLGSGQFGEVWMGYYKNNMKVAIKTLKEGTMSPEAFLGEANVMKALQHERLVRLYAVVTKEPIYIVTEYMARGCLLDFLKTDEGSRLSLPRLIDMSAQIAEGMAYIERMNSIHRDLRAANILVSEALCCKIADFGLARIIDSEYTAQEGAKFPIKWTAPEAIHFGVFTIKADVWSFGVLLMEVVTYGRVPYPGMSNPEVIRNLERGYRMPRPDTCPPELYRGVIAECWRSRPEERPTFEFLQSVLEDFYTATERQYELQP
Sequence of Protein-tyrosine kinase 6 (Homo sapiens) (Q13882 whole entry, looked up): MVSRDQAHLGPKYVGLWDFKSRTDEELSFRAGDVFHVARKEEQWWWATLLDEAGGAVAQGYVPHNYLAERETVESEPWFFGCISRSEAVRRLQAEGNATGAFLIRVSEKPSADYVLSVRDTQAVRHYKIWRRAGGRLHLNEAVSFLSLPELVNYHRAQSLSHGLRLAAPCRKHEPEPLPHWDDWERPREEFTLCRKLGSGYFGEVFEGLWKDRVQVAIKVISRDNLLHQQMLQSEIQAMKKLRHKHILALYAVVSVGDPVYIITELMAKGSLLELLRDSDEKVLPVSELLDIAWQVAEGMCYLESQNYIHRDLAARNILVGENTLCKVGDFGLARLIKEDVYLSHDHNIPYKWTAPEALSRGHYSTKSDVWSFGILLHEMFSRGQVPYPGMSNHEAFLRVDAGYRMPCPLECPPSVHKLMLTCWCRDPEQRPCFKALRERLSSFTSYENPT
Sequence of ALK tyrosine kinase receptor (Homo sapiens) (Q9UM73 19-1620 limits assumed): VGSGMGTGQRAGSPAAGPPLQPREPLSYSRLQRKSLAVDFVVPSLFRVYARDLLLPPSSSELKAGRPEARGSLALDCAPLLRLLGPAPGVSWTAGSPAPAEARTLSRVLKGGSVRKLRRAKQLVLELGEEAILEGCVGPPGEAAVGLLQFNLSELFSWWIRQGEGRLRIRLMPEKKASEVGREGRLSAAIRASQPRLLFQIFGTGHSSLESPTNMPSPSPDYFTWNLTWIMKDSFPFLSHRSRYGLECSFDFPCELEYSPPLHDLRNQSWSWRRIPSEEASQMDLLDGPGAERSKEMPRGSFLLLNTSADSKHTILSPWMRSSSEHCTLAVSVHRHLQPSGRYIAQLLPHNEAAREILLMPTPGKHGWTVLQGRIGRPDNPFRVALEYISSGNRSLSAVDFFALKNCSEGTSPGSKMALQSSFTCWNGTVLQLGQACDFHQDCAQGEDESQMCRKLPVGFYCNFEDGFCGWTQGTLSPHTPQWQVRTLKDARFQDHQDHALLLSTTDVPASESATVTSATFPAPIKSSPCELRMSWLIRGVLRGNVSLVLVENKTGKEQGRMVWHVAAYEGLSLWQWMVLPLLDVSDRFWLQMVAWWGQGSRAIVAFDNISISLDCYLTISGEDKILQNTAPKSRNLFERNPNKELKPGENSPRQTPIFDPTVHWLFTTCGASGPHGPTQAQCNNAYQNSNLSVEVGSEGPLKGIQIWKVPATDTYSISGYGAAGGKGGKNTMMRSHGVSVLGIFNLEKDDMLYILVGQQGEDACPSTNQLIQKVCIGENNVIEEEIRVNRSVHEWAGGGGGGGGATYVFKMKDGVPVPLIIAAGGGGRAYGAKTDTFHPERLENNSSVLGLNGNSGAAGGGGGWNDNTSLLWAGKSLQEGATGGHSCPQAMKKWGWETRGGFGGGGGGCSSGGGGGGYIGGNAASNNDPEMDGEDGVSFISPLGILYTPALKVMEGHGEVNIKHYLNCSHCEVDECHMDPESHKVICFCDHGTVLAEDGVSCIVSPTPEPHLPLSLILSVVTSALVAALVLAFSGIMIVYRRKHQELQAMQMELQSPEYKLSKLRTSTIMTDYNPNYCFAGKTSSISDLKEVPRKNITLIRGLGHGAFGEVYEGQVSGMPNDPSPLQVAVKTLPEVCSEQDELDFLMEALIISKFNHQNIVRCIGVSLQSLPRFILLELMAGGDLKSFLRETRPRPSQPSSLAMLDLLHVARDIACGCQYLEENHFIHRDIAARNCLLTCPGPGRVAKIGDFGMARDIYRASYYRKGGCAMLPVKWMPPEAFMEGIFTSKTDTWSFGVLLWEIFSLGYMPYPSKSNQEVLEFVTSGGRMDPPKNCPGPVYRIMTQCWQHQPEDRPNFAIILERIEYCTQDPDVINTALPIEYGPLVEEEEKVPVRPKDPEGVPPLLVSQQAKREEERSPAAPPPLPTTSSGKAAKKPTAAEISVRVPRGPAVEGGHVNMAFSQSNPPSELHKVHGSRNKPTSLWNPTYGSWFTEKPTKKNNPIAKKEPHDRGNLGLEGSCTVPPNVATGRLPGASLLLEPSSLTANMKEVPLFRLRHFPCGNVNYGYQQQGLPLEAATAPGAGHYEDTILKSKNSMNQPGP

On to `COc1ccc2cc(-c3c(-c4ccncc4)nc(-c4ccc(S(C)(=O)=O)cc4C)n3C)ccc2c1`, for which the inhibition in [1] stood at 42.6%; in [2], 4.62%; in assay [3], 18%; in assay [4], 2.92%; in assay [5], 13.5%; in assay [6], 2.91%. The inhibition in [7] is 6.27%; in [8], 2.97%; in [9], 11.7%; in assay [10], -5.68%; in [11], -4.46%; in [12], 3.03%. Also, the inhibition in assay [13] is 7.1%; in [14], 5.32%; in assay [15] it was 3.88%; in assay [16], 29%; in [17] it was 85%; in assay [18] it was -2.49%. In addition, the inhibition came to 0.28% in assay [19] and 3.76% in assay [20].
On to `NCc1ccc(-n2c(-c3nonc3N)nc3cnccc32)cc1`, for which the inhibition turned out to be 0.9% in [1]; 4.15% in assay [2]; 2.66% in [3]; 4.78% in assay [4]; 3.54% in [5]; 6.31% in [6]. Besides, the inhibition is 17.3% in assay [7]; 4.87% in [8]; 6.75% in [9]; -7.21% in assay [10]; -1.85% in assay [11]; 3.21% in [12]. Besides, the inhibition in assay [13] is 4.2%; in [14], 5.93%; in assay [15] it was 4.77%; in assay [16] it was 5.04%; in assay [17], 5.62%; in assay [18], -0.77%. Moreover, the inhibition was determined as 0.66% in [19] and 3.09% in assay [20].
With `COC(=O)Nc1nc2ccc(Sc3ccc(NC(=O)Nc4cc(C(F)(F)F)ccc4F)cc3)cc2[nH]1`, the inhibition in [1] stood at 72.3%; in assay [2] it was 3.61%; in assay [3], 31.3%; in assay [4], 3.45%; in assay [5] it was 33%; in assay [6] it was 1.12%. In addition, the inhibition stood at 2.57% in assay [7]; 11.8% in [8]; 58.9% in assay [9]; 1.61% in [10]; 10.9% in [11]; 0.49% in assay [12]. Moreover, the inhibition is 2.36% in [13]; 3.33% in [14]; -0.17% in [15]; 1.16% in assay [16]; 1.4% in assay [17]; 2.12% in [18]. Also, the figures for the inhibition in [19] and in [20] were 2.1% and 1.7%, respectively.
With `O=C(NCC1CC1)c1ccc(-c2cccc(C(=O)NC3CC3)c2)cc1`, the inhibition in assay [1] turned out to be 1.69%; in assay [2], 2.82%; in assay [3], 3.7%; in [4], 3.84%; in [5], 8.82%; in [6], 1.84%. Besides, the inhibition in [7] is 3.12%; in assay [8], 3.93%; in assay [9], 5.95%; in [10] it was -3.58%; in [11] it was -0.85%; in [12] it was 1.41%. The inhibition was 3.43% in [13]; -3.65% in [14]; 3.29% in assay [15]; 0.45% in assay [16]; 3.3% in assay [17]; 1.12% in assay [18]. The inhibition was determined as 1.69% in assay [19] and 1.29% in assay [20].
Consider `COc1cc(Nc2ncc(-c3ccccc3)o2)cc(OC)c1OC`, for which the inhibition in assay [1] is 22.3%; in assay [2] it was 16.7%; in assay [3], 69.2%; in assay [4], 7.54%; in assay [5], 52.3%; in assay [6] it was -2.74%. Further, the inhibition was -0.68% in [7]; 9.54% in assay [8]; 52.1% in [9]; -0.73% in assay [10]; -1.68% in assay [11]; 4.17% in [12]. Also, the inhibition in [13] was 41.1%; in assay [14], 2.78%; in [15], 8.49%; in assay [16], 0.16%; in assay [17] it was 4.16%; in [18], -0.88%. Also, the results for the inhibition in assay [19] and in assay [20] were 0.25% and -1.07%, respectively.
Regarding `Cc1nnc(-c2ccc(C)c(-c3ccc(C(=O)NCc4ccc(Cl)cc4)cc3)c2)o1`, the inhibition in assay [1] was 3.98%; in assay [2], 3.1%; in assay [3], 5.29%; in assay [4], -2.31%; in assay [5], 1.59%; in assay [6], -1.04%. The inhibition in assay [7] was 0.41%; in [8], -0.31%; in assay [9] it was 2.57%; in assay [10], -5.93%; in assay [11], -7.1%; in assay [12] it was -0.28%. For the same compound, the inhibition in [13] is 0.7%; in [14], 2.05%; in assay [15], 1.64%; in assay [16] it was 2.2%; in assay [17], 6.8%; in assay [18], -1.06%. Also, the inhibition was -4.02% in [19] and 3.38% in assay [20].

As usually defined, the inhibition is the drop in the measured response relative to a control, in per cent.
